In article PMC4336329 (PLoS ONE, 2015):
The whole screen tested about 310,000 compounds, of which about 14,000 (4.5%) showed an effect of 50% or more. Effects have a minus sign here. For the sample, strong results were picked, then their nearest neighbours and some compounds at random.

Molecular target: human ether-à-go-go-related gene (hERG) potassium channel (human, UniProt Q12809)
Experiment: primary screen, population patch clamp on CHO cells stably expressing hERG; higher = less effect of the substance
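Further: peak tail current of the secondary pulse compared with the same well before compound.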

Sequence of human ether-à-go-go-related gene (hERG) potassium channel (Q12809 whole entry, looked up): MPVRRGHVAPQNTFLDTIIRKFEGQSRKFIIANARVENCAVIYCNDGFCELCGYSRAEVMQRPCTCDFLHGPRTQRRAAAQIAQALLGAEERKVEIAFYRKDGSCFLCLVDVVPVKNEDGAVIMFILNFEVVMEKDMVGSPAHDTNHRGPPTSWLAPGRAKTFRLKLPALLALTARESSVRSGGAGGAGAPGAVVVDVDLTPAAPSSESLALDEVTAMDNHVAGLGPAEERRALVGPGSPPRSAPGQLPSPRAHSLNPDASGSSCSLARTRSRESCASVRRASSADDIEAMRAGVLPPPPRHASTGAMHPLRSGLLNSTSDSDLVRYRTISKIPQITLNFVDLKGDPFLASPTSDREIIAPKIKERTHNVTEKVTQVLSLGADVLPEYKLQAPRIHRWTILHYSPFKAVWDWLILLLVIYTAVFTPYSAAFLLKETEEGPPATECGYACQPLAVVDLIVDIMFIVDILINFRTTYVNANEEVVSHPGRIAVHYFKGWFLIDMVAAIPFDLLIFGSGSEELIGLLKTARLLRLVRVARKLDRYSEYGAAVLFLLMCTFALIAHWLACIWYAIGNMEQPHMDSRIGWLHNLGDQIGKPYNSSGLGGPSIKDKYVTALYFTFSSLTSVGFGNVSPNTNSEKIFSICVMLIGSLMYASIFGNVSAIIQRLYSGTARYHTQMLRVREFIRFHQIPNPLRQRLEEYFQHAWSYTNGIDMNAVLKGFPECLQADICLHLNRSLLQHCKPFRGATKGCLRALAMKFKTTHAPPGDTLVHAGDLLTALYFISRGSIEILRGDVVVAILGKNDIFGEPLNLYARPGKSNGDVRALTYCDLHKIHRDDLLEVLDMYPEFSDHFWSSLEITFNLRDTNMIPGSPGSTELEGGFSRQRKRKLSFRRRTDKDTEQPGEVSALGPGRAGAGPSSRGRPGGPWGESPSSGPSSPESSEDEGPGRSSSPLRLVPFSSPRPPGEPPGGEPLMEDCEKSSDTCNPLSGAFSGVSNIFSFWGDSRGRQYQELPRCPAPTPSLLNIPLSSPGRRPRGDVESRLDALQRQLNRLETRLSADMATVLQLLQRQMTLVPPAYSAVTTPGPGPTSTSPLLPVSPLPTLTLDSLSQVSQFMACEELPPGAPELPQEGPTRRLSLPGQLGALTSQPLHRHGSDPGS

Point of comparison: `CCOC(=O)c1c(NC(=O)c2cccs2)sc(C(=O)N(C)C)c1C`, “hERG current change (%, negative = inhibition) at 10uM” value -10.9%. Against it:
- O=C(O)CN(c1ccccn1)S(=O)(=O)c1ccccc1 — higher, -8.38%
- O=C(NCCc1ccccc1)C(=O)NCC(c1ccco1)N1CCOCC1 (centres unmarked) — higher, 23.8%
- Cc1ccc(NC(=O)C2CCN(S(=O)(=O)c3ccc4c(c3)CCCC(=O)N4)CC2)cc1N(C)C — lower, -14.7%
- O=C(COC(=O)c1ccc2c(c1)OCCO2)NCCC1=CCCCC1 — higher, -10.8%
- CN(C(=O)C1CCN(S(=O)(=O)c2cccs2)CC1)c1ccccc1 — lower, -16.9%
- O=C(CCS(=O)(=O)c1ccc(Br)cc1)NCc1cccs1 — lower, -11.5%
- COC(=O)C(C(=O)OC)C(C[N+](=O)[O-])c1ccc(OC)c(OC)c1 (centres unmarked) — lower, -22.7%
- CCOC(=O)C1(Cc2cccc(OC)c2)CCN(C/C=C/c2ccc(OC)cc2)CC1 — lower, -72.3%
- CCOC(=O)C1(Cc2cccc(OC)c2)CCN(CC=C(C)C)CC1 — lower, -22%
- CCOC(=O)C1(Cc2cccc(OC)c2)CCN(C/C=C/c2ccccc2)CC1 — lower, -75.9%
- N#CCCn1[nH]c(-c2ccccc2)cc1=O — higher, 5.16%
- O=C(CCCc1c[nH]c2ccccc12)Nc1ncccc1O — higher, 14.7%
- CC1CCN(C2CC(=O)N(c3ccc(Br)cc3Br)C2=O)CC1 (centres unmarked) — higher, 2.17%
- COc1ccc(C(CNC(=O)c2cc3ccccc3cc2O)N2CCOCC2)cc1 (centres unmarked) — higher, -3.36%
- CC(=O)c1cccc(CN2CCC(n3nccc3NC(=O)CCc3ccccc3)CC2)c1 — lower, -25.1%
- COCCC(=O)N1CCC(n2nccc2NC(=O)CCc2ccccc2)CC1 — higher, 14.2%
- COc1ccccc1/C=C/CN1CCC(n2nccc2NC(=O)CCc2ccccc2)CC1 — lower, -86.1%
- O=C(CCc1ccccc1)Nc1ccnn1C1CCN(C/C=C/c2ccccc2)CC1 — lower, -72.1%
- COc1cc(CC(=O)N2CCC(n3nccc3NC(=O)C3CC3)CC2)cc(OC)c1OC — higher, 12.8%
- COc1ccccc1CC(=O)N1CCC(n2nccc2NC(=O)C2CCOC2)CC1 (centres unmarked) — higher, 4.83%
- CC(C)C(=O)N1CCC(n2nccc2NC(=O)CCc2ccccc2)CC1 — higher, 18.7%
- COc1ccccc1/C=C/CN1CCC(n2nccc2NC(=O)C2CC2)CC1 — lower, -59.1%
- CSCC(=O)N1CCC(n2nccc2NC(=O)CCc2ccccc2)CC1 — higher, 12.1%
- COCC1CCCN(C(=O)c2ccc3oc(CCCc4ccccc4)nc3c2)C1 (centres unmarked) — lower, -16.2%
- CCn1c(SCC(=O)C(C)(C)C)nnc1-c1cccnc1 — higher, -0.363%
- CC(C)NS(=O)(=O)c1ccc(NC(=O)C(C)OC(=O)CCC2CCCC2)cc1 (centres unmarked) — higher, 7.06%
- Cc1cc(C(=O)N/N=C/c2cc([N+](=O)[O-])ccc2O)c2ccccc2n1 — higher, 6.35%
- CCOCCCNC(=S)N(CCN(CC)CC)Cc1cc2cc3c(cc2[nH]c1=O)OCCO3 — higher, 7.75%
- CCCN(CCC)C1Sc2ccc(C(=O)OC)cc2NC1=O (centres unmarked) — higher, -9.31%
- Cc1ccc(NC(=S)N2CCC(O)CC2)c(C)c1 — higher, 16.3%
- CC(=O)Oc1ccc2nc(CN3C(=O)c4ccc([N+](=O)[O-])cc4C3=O)oc(=O)c2c1 — higher, 10%
- O=C(NN1C(=O)c2ccccc2NC1c1ccc([N+](=O)[O-])o1)c1ccc(Br)cc1 (centres unmarked) — lower, -72.7%
- O=C(NN1C(=O)c2ccccc2NC1c1ccco1)c1ccc(Br)cc1 (centres unmarked) — lower, -76.6%
- CC(=O)NN1C(=O)c2ccccc2NC1c1ccc([N+](=O)[O-])o1 (centres unmarked) — higher, 8.22%
- CC1Nc2ccccc2C(=O)N1NC(=O)c1ccc(Br)cc1 (centres unmarked) — higher, -9.66%
- O=C(NN1C(=O)c2ccccc2NC1c1ccc([N+](=O)[O-])o1)c1ccccc1 (centres unmarked) — higher, -9.78%
- O=C(NN1C(=O)c2ccccc2NC1c1ccc([N+](=O)[O-])o1)c1ccc([N+](=O)[O-])cc1 (centres unmarked) — lower, -65.5%
- O=C(NN1C(=O)c2ccccc2NC1c1ccoc1)c1ccc([N+](=O)[O-])cc1 (centres unmarked) — lower, -41.8%
- O=C(NN1C(=O)c2ccccc2NC1c1ccco1)c1ccccc1 (centres unmarked) — higher, -0.469%
- CC(=O)NN1C(=O)c2ccccc2NC1c1ccco1 (centres unmarked) — higher, 15.7%
- COc1ccccc1NCCC(=O)OCC(=O)NC1CCCC(C)C1C (centres unmarked) — higher, 9.37%
- CCOc1cc(/C=C2/C(=N)N3N=C(C)SC3=NC2=O)ccc1OS(=O)(=O)c1ccc(C)cc1 — higher, 0.16%
- COc1ccc(NC(=O)Cn2c(=O)n(-c3ccccc3)c(=O)c3sccc32)c(OC)c1 — higher, 0.835%
- CCOC(=O)c1c(NC(=O)c2cccs2)sc(C(=O)N2CCOCC2)c1C — lower, -55.5%
- CCOC(=O)c1sc(NC(=O)CCN2CCN(C)CC2)c(C(=O)OCC)c1C — lower, -79%
- CCOC(=O)c1c(-c2ccc(OC)cc2)csc1NC(=O)CCN1CCOCC1 — lower, -53.2%
- CCOC(=O)c1c(NC(=O)c2cccs2)sc(C)c1C — higher, 3.46%
- CCOC(=O)c1sc(NC(=O)CCN2CC(C)OC(C)C2)c(C(=O)OCC)c1C.O=C(O)C(=O)O (centres unmarked) — higher, 13.9%
- CCOC(=O)c1sc(NC(=O)CCN2CCN(CC)CC2)c(C(=O)OCC)c1C — lower, -88.9%
- CCOC(=O)c1c(-c2ccc(C)cc2)csc1NC(=O)CCN1CCOCC1 — lower, -42.1%
- CCOC(=O)c1c(-c2ccc(-c3ccccc3)cc2)csc1NC(=O)CCN1CCOCC1 — higher, 13.8%
- CCOC(=O)c1sc(NC(=O)CCN2CCOCC2)c(C(=O)OCC)c1C — higher, -2.58%
- CCOC(=O)c1sc(NC(=O)CCN2CCCCCC2)c(C(=O)OCC)c1C — lower, -24.7%
- CCOC(=O)c1sc(NC(=O)CCN2CCC(C)CC2)c(C(=O)OCC)c1C — higher, 9%
- NS(=O)(=O)c1ccc(CNC(=O)CSc2ccccc2)cc1 — higher, 14.5%
- CCOC(=O)C(=NC(C)CC)NNc1cccc(C(F)(F)F)c1 (centres unmarked) — higher, -1.86%
- O=C(c1ccc([N+](=O)[O-])cc1[N+](=O)[O-])N1CCCC1 — higher, 5.62%
- CN(Cc1ccccc1)C(=O)c1cc(S(=O)(=O)N2CCOCC2)cn1C — higher, -7.13%
- Fc1cc(Br)ccc1NC(=S)Nc1cccnc1 — higher, 0.43%
- COc1ccc(C(=O)O)cc1S(=O)(=O)NC(C)C12CC3CC(CC(C3)C1)C2 (centres unmarked) — higher, 1.27%
- O=C(NC1CCCCCC1)c1c(O)c2ccccc2[nH]c1=O — higher, 8.34%
- CCOC(=O)c1ccc(NC(=O)CCc2nc(-c3ccc(C)cc3)no2)cc1 — higher, 5.14%
- Cc1cccc(OCC(=O)NCc2cc(C)nc3ccccc23)c1 — higher, -9.05%
- O=c1cc(CCl)[nH]c2nc3ccccc3n12 — higher, -6.02%
- CCC(C)n1c(SCc2ccc([N+](=O)[O-])cc2)nc2ccsc2c1=O (centres unmarked) — lower, -11.6%
- CN1CCN(c2nc(-c3ccc(Cl)s3)cs2)CC1 — higher, -3.91%
- O=c1oc(-c2ccc([N+](=O)[O-])cc2)nc2ccccc12 — higher, 18.2%
- CCOC(=O)c1sc(NC(=O)CN2CCCC2)c(C(=O)OCC)c1C — higher, -6.37%
- CCOC(=O)c1c(NC(=O)CSc2cccc[n+]2[O-])sc(C(=O)Nc2ccccc2)c1C — lower, -30.1%
- CCOC(=O)c1c(NC(=O)CN2CCN(C)CC2)sc(C(=O)Nc2ccccc2)c1C — lower, -58.9%
- Cc1ccc(NC(=O)CSCC(=O)OC(C)C(=O)Nc2ccc(S(N)(=O)=O)cc2)c(C)c1 (centres unmarked) — higher, 5.08%
- COc1ccc(F)cc1C(=O)C1CCCN(C(=O)c2ocnc2C)C1 (centres unmarked) — higher, -10.1%
- O=C(NC1CCCC1)C(=O)N(Cc1cccnc1)C(C(=O)NC1CCCC1)c1ccco1 (centres unmarked) — higher, 19.6%
- O=C(CN1CCN(c2ccccc2F)CC1)c1ccc(O)cc1O — higher, 14.2%
- O=C(CN1CCN(c2ccccc2F)CC1)c1ccc2c(c1)OCO2 — higher, -10.3%
- O=C(CN1CCOCC1)c1ccc2cc[nH]c2c1 — higher, 8.82%
- O=C(CN1CCN(c2ccccc2F)CC1)c1ccc2cc[nH]c2c1 — lower, -82.9%
- O=C(CN1CCN(c2ccccc2)CC1)c1ccc2cc[nH]c2c1 — higher, 11.4%
- O=C(CN1CCN(c2ccccc2F)CC1)c1ccc(O)c(O)c1 — lower, -70.7%
- CC(=O)Cc1nsc(NC(=O)c2ccc(-c3cc(C(F)(F)F)ccc3Cl)o2)n1 — higher, 22.7%
- O=C(c1cccnc1)N1CCN(S(=O)(=O)c2ccc3ccccc3c2)CC1 — lower, -34.9%
- CC(CNC(=O)c1ccc(Br)o1)NC(=O)c1ccc(Br)o1 (centres unmarked) — higher, -0.676%
- CC1CCCCC1NC(=O)COC(=O)CCC(=O)c1cccs1 (centres unmarked) — higher, 17.3%
- CCn1c(Cn2nnc(-c3ccccc3)n2)nnc1SCC(=O)Nc1ccccc1 — higher, -7.39%
- CC(C)Oc1ccc(NC(N)=O)cc1 — higher, 1.14%
